RORgamma inh – inhibitors of mouse ROR gamma transcriptional activity; 310,000 compounds, 5.4% hits; P51450; Drosophila S2 Gal4-RORgamma UAS-luciferase reporter, 20 h; Potency, µM (series often up to 53.6 µM), for the others: at the highest dose activity change, negative = inhibition, most hits filed as inhibitors; AID 2551; note: potency is the fitted concentration of half-maximal effect; nearly all actives have a fitted effect of over 60% in size
Target sequence (P51450 whole entry, looked up, the tested form may be a part): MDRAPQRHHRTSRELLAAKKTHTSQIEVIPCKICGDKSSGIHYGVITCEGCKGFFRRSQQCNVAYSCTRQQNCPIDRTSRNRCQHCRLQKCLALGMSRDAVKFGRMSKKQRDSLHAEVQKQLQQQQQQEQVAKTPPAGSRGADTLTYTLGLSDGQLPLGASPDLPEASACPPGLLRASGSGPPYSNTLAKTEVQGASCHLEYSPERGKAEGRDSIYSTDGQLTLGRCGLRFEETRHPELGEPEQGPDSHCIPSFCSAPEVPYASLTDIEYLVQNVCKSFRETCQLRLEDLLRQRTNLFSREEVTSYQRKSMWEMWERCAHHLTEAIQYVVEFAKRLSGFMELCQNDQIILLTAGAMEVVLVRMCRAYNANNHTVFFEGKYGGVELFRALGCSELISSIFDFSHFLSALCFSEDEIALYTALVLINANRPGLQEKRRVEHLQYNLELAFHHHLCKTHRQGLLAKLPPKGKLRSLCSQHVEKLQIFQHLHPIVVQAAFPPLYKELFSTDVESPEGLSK
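Stable Schneider cell line, Gal4 DNA-binding domain fused to ROR gamma, UAS-luciferase. Cmpd 1 hr RT → CuSO4 700 uM final → 20 hr RT → luciferase reagent 10 min → luminescence.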
TDP1 cell noCPT – qHTS for Inhibitors of human tyrosyl-DNA phosphodiesterase 1 (TDP1): qHTS in cells in absence of CPT. DT40 Tdp1-/- hTDP1 cells, no CPT, ATP luminescence, 48 h. Potency, µM (titrated, usually from 46.2 µM), without a hit: at the top dose activity change, negative = growth inhibition, hits mostly inhibitors. 420,000 compounds, 15% hits. AID 686978, 2013; note: potency is the fitted concentration of half-maximal effect; nearly all actives have a fitted effect of over 55% in size
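Camptothecin absent (DMSO only). Human TDP1-complemented DT40 knockout cells, 400 cells/well, 37 °C for minimum 48 hr; ATP measured via CellTiter-Glo, 30 min dark incubation, luminescence.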
IL1B secr inh – blocks inflammasome-driven IL-1 beta release | 360,000 compounds, 4.7% hits | activity change, % at 57.5 µM | THP-1 LPS/ATP IL-1B secretion, AlphaLISA, 16 h; active compounds read low; in the data active = activity change below about -50%; inconclusive = mostly about -30% to -49%
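Secreted IL-1B measured by AlphaLISA bead assay after 16 h compound exposure of THP-1 cells; compounds (final up to 57.5 uM) added 1 h before LPS (250 ng/mL) and ATP (1.25 mM) stimulation; lower signal means less secretion.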
VP16 counter – inhibits Gal4-VP16 luciferase reporter, ROR gamma counter-screen | AID 2546 | Potency, µM (doses to about 53.6 µM), inactives show top-dose activity, negative = inhibition, most hits filed as inhibitors | Drosophila S2 Gal4-VP16 UAS-luciferase, luminescence, 20 h | 310,000 compounds, 3.5% hits;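 note: Gal4-VP16 expression switched on by copper sulfate through the metallothionein promoter; potency is the fitted concentration of half-maximal effect; nearly all actives have a fitted effect of over 50% in size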
ELG1 repair inh – blocks ELG1-dependent DNA repair in HEK293T cells | HEK293T ELG1-luciferase reporter, luminescence, 16 h; DNA damage induced by 5-fluorouridine | Potency, µM (top dose mostly 46.1 µM), inactives show top-dose activity change, negative = inhibition, most hits filed as inhibitors | 330,000 compounds, 2.3% hits; note: potency is the fitted concentration of half-maximal effect; nearly all actives have a fitted effect of over 55% in size
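DMSO vehicle served as the neutral condition. Each well held 2,000 cells given 5-fluorouridine plus compound; after 16 hr at 37 °C/5% CO2, ONE-Glo was added and luciferase measured 30 min later.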
TDP1 cell CPT – DT40-hTDP1 cell growth loss with CPT; chicken DT40 Tdp1-/-;hTDP1 cells + 20 nM CPT, ATP luminescence, 48 h; Potency, µM (highest dose often 46.2 µM), without a hit: at the top dose activity change, negative = growth inhibition, actives largely listed as inhibitors; 420,000 compounds, 12% hits; note: potency is the fitted concentration of half-maximal effect; nearly all actives have a fitted effect of over 55% in size
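Chicken DT40 Tdp1-/- cells complemented with human TDP1, 400 cells/well, exposed to compounds plus 20 nM camptothecin for at least 48 h at 37 C; viability read as ATP content by CellTiter-Glo luminescence.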
* hit, by the source's call; u = inconclusive; x = no result shown; [ ] = remark or other dose. Compounds with a hit are over-represented: about 21% of the library has one in this group of screens. Unless noted, calls come from the whole dose curve; as a rule, active = well fitted curve in the direction sought with a large enough effect; inconclusive = small, poorly fitted or top-dose-only effect, or another doubt; inactive = no such curve, though single readings can be large; an effect the other way counts as inactive or inconclusive. % is set by controls: 0 for no effect and ±100 for the full control effect.

SMILES	RORgamma inh	TDP1 cell noCPT	IL1B secr inh	VP16 counter	ELG1 repair inh	TDP1 cell CPT
c1ccc(-c2nnc(C3CC(c4cccnc4)=NO3)o2)cc1 (stereo unspecified)	6%	-1%	16	1%	18%	6%
COc1ccc2cc(C(=O)C3CCCN(C4CCOCC4)C3)ccc2c1 (stereo unspecified)	-19%	13µM*	-15	6%	-7%	21µM*
Cc1cccc(C(O)c2ncc(-c3ccccc3Cl)[nH]2)c1C (stereo unspecified)	x	u	-9	x	x	u
Cc1ccc(NC(=S)NCC2CCCO2)cc1 (stereo unspecified)	u	u	-7	u	u	-3%
COc1ccccc1C(=O)Nc1nnc(-c2ccc(Cl)cc2)o1	u	u	-14	u	7%	-22%
CC1=C/C(=N\NC(=S)NCCc2ccccc2)CC(C)(C)C1	0.5µM*	u	-7	u	u	u
CCOc1cc2c(cc1OCC)-n1cccc1C(c1cccc(F)c1)NC2 (stereo unspecified)	13%	u	u	-3%	-8%	21µM*
Cc1cccc(N2CCN(CCc3ccccc3)CC2)c1C	-9%	u	-15	-20%	11%	u
O=C(c1ccccc1F)c1cn(Cc2ccc(F)cc2)c2ccccc12	u	u	u	u	u	16µM*
CN1CCN(c2cn[nH]c(=O)c2Cl)CC1	-15%	-2%	19	-2%	-3%	-2%
CN1C[C@H](C(=O)N[C@@]2(C)O[C@@]3(O)C4CCCN4C(=O)C(Cc4ccccc4)N3C2=O)C[C@H]2c3cccc4[nH]cc(c34)C[C@H]21 (stereo partly specified)	-3%	-15%	x	-3%	x	12%
CCCCn1nnnc1C(C1CC1)N1CCC(n2c(=O)[nH]c3ccccc32)CC1 (stereo unspecified)	x	u	-15	x	x	u
Cc1cccc(-n2c(O)c(C=Nc3ccc(Br)cn3)c(=O)[nH]c2=O)c1	u	16µM*	11	-23%	u	10µM*
Cc1nc2cc(C(F)(F)F)ccc2n1C1CCN(Cc2nnnn2CCc2ccccc2)CC1	u	13µM*	u	3%	-22%	18µM*
CC(=O)[O][Hg][c]1ccccc1	1.1µM*	0.16µM*	x	1%	x	0.16µM*
CC(C)CCn1c(N)c(C(=O)OCC2CCCO2)c2nc3ccccc3nc21 (stereo unspecified)	0%	u	-21	19%	u	u
CN=C=S	-18%	x	x	-8%	x	x
O=C(Nc1ccc(C(=O)O)cc1)Oc1ccc(N(CCCl)CCCl)cc1	x	0.73µM*	1	x	x	0.41µM*
COC(=O)C1=C(c2ccc(F)cc2F)C[C@@H]2CC[C@H]1N2C(=O)NC1CCCCC1	x	u	2	x	13%	u
COC(=O)C1=C(c2cccc(OC)c2OC)C[C@@H]2CC[C@H]1N2C	x	-13%	9	x	u	-2%
O=C(C[N+]12CCC(CC1)C(C(O)(c1ccccc1)c1ccccc1)C2)c1ccc(Br)cc1 (stereo unspecified)	38%	7.3µM*	-59*	-6%	-1%	15µM*
COC(=O)[C@H]1[C@@H](c2ccccc2)[C@@]2(c3ccccc3)Oc3ccccc3[C@@]1(O)[C@@H]2O	-13%[10 µM]	x	x	1%[10 µM]	x	x
